# In article PMC12820563, “FoxP3 forms a head-to-head dimer in vivo and stabilizes its multimerization on adjacent microsatellites”:
# The full ranking holds about 16,000 sequences; the median of “rpm ratio (pull-down/input)” is about 0.94, and the highest 2% start at about 1.7. The full list was thinned out, with the highest values kept by preference.
# Target: T1, MBP-FoxP1dN (Mus musculus, UniProt P58462 326-579)
# T1 sequence: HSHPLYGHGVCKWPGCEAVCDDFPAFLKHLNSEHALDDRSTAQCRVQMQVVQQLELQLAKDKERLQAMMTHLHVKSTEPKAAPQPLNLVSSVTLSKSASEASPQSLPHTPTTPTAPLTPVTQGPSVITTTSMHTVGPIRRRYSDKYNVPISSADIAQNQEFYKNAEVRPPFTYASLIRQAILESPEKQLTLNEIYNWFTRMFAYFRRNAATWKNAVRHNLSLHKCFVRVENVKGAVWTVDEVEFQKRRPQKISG
# Test: PD-seq (MBP pull-down with sequencing); 20 mM Tris-HCl pH 7.5, 100 mM NaCl, 1.5 mM MgCl2, 0.4 uM protein, 0.1 uM dsDNA library, 30 min, room temperature, amylose pull-down; high values mean tight binding
# Details: protein: recombinant; tags: His6-MBP; chain copies: 2; dsDNA, one strand shown
# Summary of the method: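 Amylose resin was used to capture complexes formed during 30 min at room temperature in Tris pH 7.5 buffer with NaCl and MgCl2 between 0.4 µM His6-MBP-tagged mouse FoxP3 or FoxP1 fragment lacking the N-terminus, expressed in E. coli, and 0.1 µM Klenow-filled double-stranded degenerate DNA library. After three washes, the DNA was released with proteinase K, barcoded by PCR and sequenced on Illumina. Binding is pooled-replicate reads-per-million enrichment, pull-down over input.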
row,Sequence,binding signal
1,GATGATTGTTCTCCCAGCTGATGAATTTGATGTGTCGAGTAAACAAATTTTCCTAATCTTTCTGTTCAAGCGCCATCTAC,1.16 RPM ratio (pull-down/input)
2,GATGATTGTTCTCCCAGCTGATGAATTGTTTCTGTCGAGTAAACAAATTTTCCTAATCTTTCTGTTCAAGCGCCATCTAC,1.25 RPM ratio (pull-down/input)
3,GATGATTGTTCTCCCAGCTGATGAATTTCTATGATCGAGTAAACAAATTTTCCTAATCTTTCTGTTCAAGCGCCATCTAC,0.89 RPM ratio (pull-down/input)
4,GATGATTGTTCTCCCAGCTGATGAATTGAGTTCGTCGAGTAAACAAATTTTCCTAATCTTTCTGTTCAAGCGCCATCTAC,0.82 RPM ratio (pull-down/input)
5,GATGATTGTTCTCCCAGCTGATGAATTGGTGCATTCGAGTAAACAAATTTTCCTAATCTTTCTGTTCAAGCGCCATCTAC,1.35 RPM ratio (pull-down/input)
6,GATGATTGTTCTCCCAGCTGATGAATTCACCCGGTCGAGTAAACAAATTTTCCTAATCTTTCTGTTCAAGCGCCATCTAC,0.783 RPM ratio (pull-down/input)
7,GATGATTGTTCTCCCAGCTGATGAATTAGTTCTGTCGAGTAAACAAATTTTCCTAATCTTTCTGTTCAAGCGCCATCTAC,0.873 RPM ratio (pull-down/input)
8,GATGATTGTTCTCCCAGCTGATGAATTTCGCATTTCGAGTAAACAAATTTTCCTAATCTTTCTGTTCAAGCGCCATCTAC,1.28 RPM ratio (pull-down/input)
9,GATGATTGTTCTCCCAGCTGATGAATTACTATTTTCGAGTAAACAAATTTTCCTAATCTTTCTGTTCAAGCGCCATCTAC,2.29 RPM ratio (pull-down/input)
10,GATGATTGTTCTCCCAGCTGATGAATTACTACTATCGAGTAAACAAATTTTCCTAATCTTTCTGTTCAAGCGCCATCTAC,1.24 RPM ratio (pull-down/input)
11,GATGATTGTTCTCCCAGCTGATGAATTATGTTTGTCGAGTAAACAAATTTTCCTAATCTTTCTGTTCAAGCGCCATCTAC,2.67 RPM ratio (pull-down/input)
12,GATGATTGTTCTCCCAGCTGATGAATTTCACCATTCGAGTAAACAAATTTTCCTAATCTTTCTGTTCAAGCGCCATCTAC,0.883 RPM ratio (pull-down/input)
13,GATGATTGTTCTCCCAGCTGATGAATTGATGATGTCGAGTAAACAAATTTTCCTAATCTTTCTGTTCAAGCGCCATCTAC,1.39 RPM ratio (pull-down/input)
14,GATGATTGTTCTCCCAGCTGATGAATTATTTTGTTCGAGTAAACAAATTTTCCTAATCTTTCTGTTCAAGCGCCATCTAC,1.32 RPM ratio (pull-down/input)
15,GATGATTGTTCTCCCAGCTGATGAATTCAGAAACTCGAGTAAACAAATTTTCCTAATCTTTCTGTTCAAGCGCCATCTAC,0.844 RPM ratio (pull-down/input)
16,GATGATTGTTCTCCCAGCTGATGAATTTTTGCTTTCGAGTAAACAAATTTTCCTAATCTTTCTGTTCAAGCGCCATCTAC,1.83 RPM ratio (pull-down/input)
17,GATGATTGTTCTCCCAGCTGATGAATTAAACAGATCGAGTAAACAAATTTTCCTAATCTTTCTGTTCAAGCGCCATCTAC,1.27 RPM ratio (pull-down/input)
18,GATGATTGTTCTCCCAGCTGATGAATTTGGTGTATCGAGTAAACAAATTTTCCTAATCTTTCTGTTCAAGCGCCATCTAC,1.17 RPM ratio (pull-down/input)
19,GATGATTGTTCTCCCAGCTGATGAATTGTCATTATCGAGTAAACAAATTTTCCTAATCTTTCTGTTCAAGCGCCATCTAC,1.31 RPM ratio (pull-down/input)
20,GATGATTGTTCTCCCAGCTGATGAATTCCCCAGGTCGAGTAAACAAATTTTCCTAATCTTTCTGTTCAAGCGCCATCTAC,0.743 RPM ratio (pull-down/input)
21,GATGATTGTTCTCCCAGCTGATGAATTCCTGTTGTCGAGTAAACAAATTTTCCTAATCTTTCTGTTCAAGCGCCATCTAC,2.34 RPM ratio (pull-down/input)

row,Sequence,binding signal
1,GATGATTGTTCTCCCAGCTGATGAATTTGTAATTTCGAGTAAACAAATTTTCCTAATCTTTCTGTTCAAGCGCCATCTAC,1.31 RPM ratio (pull-down/input)
2,GATGATTGTTCTCCCAGCTGATGAATTTTCTTTATCGAGTAAACAAATTTTCCTAATCTTTCTGTTCAAGCGCCATCTAC,1.2 RPM ratio (pull-down/input)
3,GATGATTGTTCTCCCAGCTGATGAATTTACTAAATCGAGTAAACAAATTTTCCTAATCTTTCTGTTCAAGCGCCATCTAC,1.72 RPM ratio (pull-down/input)
4,GATGATTGTTCTCCCAGCTGATGAATTTTGTGTGTCGAGTAAACAAATTTTCCTAATCTTTCTGTTCAAGCGCCATCTAC,1.48 RPM ratio (pull-down/input)
5,GATGATTGTTCTCCCAGCTGATGAATTCAAAACATCGAGTAAACAAATTTTCCTAATCTTTCTGTTCAAGCGCCATCTAC,1.99 RPM ratio (pull-down/input)
6,GATGATTGTTCTCCCAGCTGATGAATTGGGGCGGTCGAGTAAACAAATTTTCCTAATCTTTCTGTTCAAGCGCCATCTAC,0.782 RPM ratio (pull-down/input)
7,GATGATTGTTCTCCCAGCTGATGAATTTTGCTCCTCGAGTAAACAAATTTTCCTAATCTTTCTGTTCAAGCGCCATCTAC,0.907 RPM ratio (pull-down/input)
8,GATGATTGTTCTCCCAGCTGATGAATTACAACAATCGAGTAAACAAATTTTCCTAATCTTTCTGTTCAAGCGCCATCTAC,2.1 RPM ratio (pull-down/input)
9,GATGATTGTTCTCCCAGCTGATGAATTATTATCATCGAGTAAACAAATTTTCCTAATCTTTCTGTTCAAGCGCCATCTAC,1.38 RPM ratio (pull-down/input)
10,GATGATTGTTCTCCCAGCTGATGAATTGGTCCCATCGAGTAAACAAATTTTCCTAATCTTTCTGTTCAAGCGCCATCTAC,0.976 RPM ratio (pull-down/input)
11,GATGATTGTTCTCCCAGCTGATGAATTCTATACATCGAGTAAACAAATTTTCCTAATCTTTCTGTTCAAGCGCCATCTAC,1.08 RPM ratio (pull-down/input)
12,GATGATTGTTCTCCCAGCTGATGAATTTTTAAGTTCGAGTAAACAAATTTTCCTAATCTTTCTGTTCAAGCGCCATCTAC,0.97 RPM ratio (pull-down/input)
13,GATGATTGTTCTCCCAGCTGATGAATTGATATTATCGAGTAAACAAATTTTCCTAATCTTTCTGTTCAAGCGCCATCTAC,1.92 RPM ratio (pull-down/input)
14,GATGATTGTTCTCCCAGCTGATGAATTTATTGTATCGAGTAAACAAATTTTCCTAATCTTTCTGTTCAAGCGCCATCTAC,1.6 RPM ratio (pull-down/input)
15,GATGATTGTTCTCCCAGCTGATGAATTACGATTGTCGAGTAAACAAATTTTCCTAATCTTTCTGTTCAAGCGCCATCTAC,1.16 RPM ratio (pull-down/input)
16,GATGATTGTTCTCCCAGCTGATGAATTGTTTTCATCGAGTAAACAAATTTTCCTAATCTTTCTGTTCAAGCGCCATCTAC,1.96 RPM ratio (pull-down/input)
17,GATGATTGTTCTCCCAGCTGATGAATTTTCTGTATCGAGTAAACAAATTTTCCTAATCTTTCTGTTCAAGCGCCATCTAC,1.08 RPM ratio (pull-down/input)
18,GATGATTGTTCTCCCAGCTGATGAATTTCTTTGTTCGAGTAAACAAATTTTCCTAATCTTTCTGTTCAAGCGCCATCTAC,0.994 RPM ratio (pull-down/input)
19,GATGATTGTTCTCCCAGCTGATGAATTCTACACATCGAGTAAACAAATTTTCCTAATCTTTCTGTTCAAGCGCCATCTAC,1.06 RPM ratio (pull-down/input)
20,GATGATTGTTCTCCCAGCTGATGAATTCATGCATTCGAGTAAACAAATTTTCCTAATCTTTCTGTTCAAGCGCCATCTAC,1.29 RPM ratio (pull-down/input)
21,GATGATTGTTCTCCCAGCTGATGAATTCAGGTTCTCGAGTAAACAAATTTTCCTAATCTTTCTGTTCAAGCGCCATCTAC,0.857 RPM ratio (pull-down/input)
